This is one part of a sample in which hits are shown more often than they occur. The hit rate among all sequences tested is not known here. Values without a mark were called inactive.

This test has as its system T1, Caupolican (Caup) homeodomain DNA-binding domain.
T1 sequence: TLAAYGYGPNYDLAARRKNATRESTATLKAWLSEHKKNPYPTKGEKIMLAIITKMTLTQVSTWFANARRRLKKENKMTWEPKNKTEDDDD
The test can be described thus: PBM E-score (8-mer, recovered from the published 9-mer minima) (E-score (dimensionless, -0.5 to 0.5)); Drosophila protein; higher = stronger relative binding preference, active = 0.31 or more. How it is done:
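Protein binding microarray (PBM): in vitro transcribed/translated Caupolican (Caup) homeodomain DNA-binding domain (residues 214-303) applied at 100 nM to a universal 8-mer PBM array (Agilent AMADID 015681). The 8-mer enrichment score (E-score, range -0.5 to 0.5) was computed, and each 9-mer score is the minimum E-score of its two constituent 8-mers. The E-score is the same for a 9-mer and its reverse complement; 0.31 is the stated binding threshold.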
Regarding GACAAGAC, the “PBM E-score” value is 0.325 (active). The same measure for CGACAAGA: 0.317 (active). ATGTTAAC: the “PBM E-score” value is 0.377 (active).

On to CTGGGCTC, for which the “PBM E-score” value was -0.186. In the case of GCAAGGTA it was 0.0505.

Regarding GCTGTACC, the “PBM E-score” value was 0.0813.

With ACAAGAAT, the “PBM E-score” value was 0.307. As for CAACAAGA, the “PBM E-score” value is 0.241. In the case of ATTCAGTG it was 0.034; in that of GCATTGGC, -0.14; in that of TAGACGGA, -0.0225. In the case of GCAGTACA it was 0.196. For CCTGTAAG, the “PBM E-score” value was 0.127. In the case of CGTTGTAA it was 0.261. As to ATATGATG, the “PBM E-score” value was 0.183. In the case of GCGGTCTA, the “PBM E-score” value was -0.0746.

As for GACCGTTA, the “PBM E-score” value is 0.0165. The same measure for ACGACAGT: 0.094; for CCTTGTCG: 0.277.

For GCGTTATA, the “PBM E-score” value was -0.0159. For AGACAACG, the “PBM E-score” value is 0.231. AAATATGC: the “PBM E-score” value is 0.00511.

As for CTTGTTTA, the “PBM E-score” value is 0.254. In the case of TAACTAAA it was 0.109. For the sequence TTGTACAA, the “PBM E-score” value is ≥ 0.44 (active). In the case of CACAAGTG it was 0.111; in that of ACAAGCAC, 0.246; in that of GACATGAC, 0.394 (active).

ACATGACG: the “PBM E-score” value is 0.297. Take ATATGATC: the “PBM E-score” value was 0.134.

Consider CGACATTA, for which the “PBM E-score” value is 0.202. In the case of CACCCTAG it was -0.0221; in that of CATGACAC, 0.363 (active). Regarding GTATAACA, the “PBM E-score” value was 0.338 (active). The same measure for AGTATACA: 0.309. ACGGATCG: the “PBM E-score” value was 0.00507. In the case of CTATCAGA it was -0.0505. As to ACCTTCGT, the “PBM E-score” value was -0.0522. In the case of CAGCTCAA it was -0.125; in that of ATGTACGA, 0.395 (active).

Turning to GCATGAGC, the “PBM E-score” value is -0.0712.

On to ATGACAAT, for which the “PBM E-score” value is 0.274.

As to CGACCGGC, the “PBM E-score” value is -0.141. In the case of ACTATGTC, the “PBM E-score” value was 0.302. In the case of GACTTGCA it was 0.0909. AGCGACCA: the “PBM E-score” value is -0.01.

On to GGTCTCCA, for which the “PBM E-score” value was -0.147. The same measure for CAAATGTC: 0.141; for TCTTGTAA: 0.371 (active). In the case of GTCTTGTA it was 0.352 (active); in that of AACATCAG, 0.231; in that of AAGGACTA, 0.0433.

With ACGACAAA, the “PBM E-score” value is 0.194. In the case of AATGTCGA it was 0.212; in that of AACGTGTC, 0.257. On to GTGTCAGA, for which the “PBM E-score” value is 0.245. In the case of TACAACGA it was 0.267; in that of AGCCGTTC, -0.195. On to ACGCAATG, for which the “PBM E-score” value is 0.0404. The same measure for AACTATTC: 0.0523; for CTGGTACA: 0.319 (active); for GGCAAGTA: 0.101. The same measure for TCATATAA: 0.184. Take ACAAGACA: the “PBM E-score” value was ≥ 0.352 (active).

With AAATGTCC, the “PBM E-score” value was 0.126.

In the case of ATTGTATA, the “PBM E-score” value is 0.259. In the case of ACATACAA it was 0.386 (active); in that of GTACAGAA, 0.136; in that of ACAAACAA, 0.317 (active). For the sequence TTCACGAA, the “PBM E-score” value is 0.0673. Consider ACCATGCA, for which the “PBM E-score” value was 0.0966. The same measure for AACCGGCG: -0.0557; for GCCGCCCA: -0.275. In the case of CTCGTCAA it was 0.0256; in that of ACGACATC, 0.26.

With GATTACAA, the “PBM E-score” value is 0.314 (active). The same measure for CTGTTACA: 0.33 (active); for CCAGTCAG: -0.104. The same measure for TCGTGAAA: 0.00205. In the case of CCTGTCAC it was 0.144.

Turning to AGTGCGGA, the “PBM E-score” value is -0.0562. For the sequence ATGTCGAA, the “PBM E-score” value was 0.291. In the case of CGATGTTA it was 0.297; in that of ATTACAAA, 0.259; in that of GACTACAC, 0.33 (active). In the case of CATGTCAG it was 0.413 (active); in that of GACTTCGA, -0.0675.

For CTGTCCGC, the “PBM E-score” value was -0.11. In the case of CTACAAGC it was 0.29. In the case of AAGCGGAT it was -0.113; in that of GTTCAACA, 0.198.

On to ATTTAGTC, for which the “PBM E-score” value was 0.0884. In the case of AGGTTATA, the “PBM E-score” value is 0.0929.

As for AACAAGTC, the “PBM E-score” value is 0.278. In the case of ACCATGGA it was 0.0206; in that of ATATAACC, 0.0533; in that of GCCATGTA, 0.346 (active). The same measure for ACCATGTC: 0.408 (active); for GACATGCC: 0.35 (active); for CGTCCGGC: -0.219. In the case of TATTGTAA it was 0.275; in that of CATTACAG, 0.226; in that of CCTGTTTC, 0.17.

For CGTCGTCA, the “PBM E-score” value was -0.0203. The same measure for GGGGTACA: 0.0877; for ACATCACA: 0.334 (active); for AACATGTG: 0.402 (active). In the case of ACACGAAG it was 0.174; in that of AGGAAGGA, -0.0149; in that of AGGTTAAT, 0.0346. The same measure for ATGAGCGA: -0.0133; for ACGTCAAT: -0.00307; for CTAGTAAA: 0.211.

Consider CGAACACA, for which the “PBM E-score” value was 0.167. In the case of GCATCGTA it was -0.088. Regarding CATGGCCC, the “PBM E-score” value was -0.169. The same measure for AATGTTGT: 0.368 (active). The same measure for CCGATCGA: -0.133. The same measure for ATGTATCA: 0.321 (active); for AACACGTG: ≥ 0.351 (active).

These data come from the supplement of paper PMC3724861.
